IMPase cell inh = qHTS Assay for Identifying the Cell-Membrane Permeable IMPase Inhibitors; CHO-M1 cells, IP1 accumulation, HTRF TR-FRET ratio; 120,000 tested, under 10 active; Inositol monophosphatase 1 (Rattus norvegicus), P97697; inhibition (IP1 accumulation), % at 46.1 µM; AID 901, 2007; active means well fitted curve in the direction sought with a large enough effect in the signal ratio, not every such curve was filed as active; inconclusive means small, poorly fitted or top-dose-only effect, or a change in a side signal; inactive means no such curve, though single readings can be large or run the other way; the % refers to the signal ratio;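 further: cells stimulated with carbachol in lithium chloride buffer; plate controls were DMSO basal wells for no effect and reference inhibitor wells for full effect; higher means more IMPase inhibition seen as more IP1 and lower FRET ratio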
Target sequence (P97697 whole entry, looked up): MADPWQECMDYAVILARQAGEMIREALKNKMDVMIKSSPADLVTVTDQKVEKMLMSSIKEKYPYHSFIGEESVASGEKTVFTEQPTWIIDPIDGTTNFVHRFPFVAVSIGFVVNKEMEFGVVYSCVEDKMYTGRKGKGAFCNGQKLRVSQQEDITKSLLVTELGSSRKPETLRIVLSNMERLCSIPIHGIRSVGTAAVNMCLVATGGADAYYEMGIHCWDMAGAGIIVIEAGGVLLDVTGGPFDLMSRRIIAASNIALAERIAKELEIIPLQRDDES
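Measured: the HTRF emission ratio (665/620 nm) plus the 620 nm donor channel, each fitted to the Hill equation to give AC50. Cells were CHO-M1 given compounds up to 46 uM and a 30 min carbachol stimulation at 37C.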
IMPase Li inh = qHTS Assay for Identifying the Cell-Membrane Permeable IMPase Inhibitors: Potentiation with Lithium; CHO-M1 cells, IP1 TR-FRET (IP-One), carbachol + lithium; Potency, µM (doses to about 59.4 µM), for inactives: at the top dose activity, negative = IMPase inhibition, most hits filed as inhibitors; 210,000 tested, 0.35% active; active means well fitted curve in the direction sought with a large enough effect; inconclusive means small, poorly fitted or top-dose-only effect, or another doubt; inactive means no such curve, though single readings can be large; an effect the other way counts as inactive or inconclusive;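 further: IP1 builds up when IMPase is blocked and the TR-FRET signal falls; potency means the concentration at half of the fitted maximal effect; plate controls were basal vehicle for no effect and high inhibitor control for full effect; nearly all actives have a fitted effect of over 50% in size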
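CHO cells stably expressing M1 receptor (2000/well) were cultured 16–30 h, then exposed to compounds with a small lithium addition for 30 min at 37C. IP1 was measured by TR-FRET competition; AC50 from Hill fits.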
PNC inhibitor = High Content Assay for Compounds that inhibit the Assembly of the Perinucleolar Compartment; AID 2417, 2010; PC3M PTB-GFP, PNC prevalence imaging, 16 h; stronger effect = lower value; activity change (PNC), negative = inhibition, % at 10 µM; 140,000 tested, 3.1% active;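 active means readout at or below -70, meaning at least 70% loss of cells showing the perinucleolar compartment, a nuclear body marking cancer cells; inconclusive means readout between -30 and a set limit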;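 further: plate controls were DMSO wells for no effect and camptothecin positive control wells for full effect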
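PC3M cells stably expressing PTB-GFP, 750–1000 cells/well, treated 16 h at 37 °C with compound (23 nl of library stock), in duplicate. After paraformaldehyde fixation and Hoechst stain, imaged at 20x; PNC prevalence scored by image analysis.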
12-hLO inh = qHTS Assay for Inhibitors of 12-hLO (12-human lipoxygenase). Potency, µM (highest dose often 57.1 µM), without a hit: at the highest dose activity change, negative = inhibition, usual class: inhibitors. AID 1452, 2008. purified 12-hLO, xylenol orange hydroperoxide absorbance. 150,000 tested, 0.12% active; active means well fitted curve in the direction sought with a large enough effect; inconclusive means small, poorly fitted or top-dose-only effect, or another doubt; inactive means no such curve, though single readings can be large; an effect the other way counts as inactive or inconclusive; further: potency means the concentration at half of the fitted maximal effect; nearly all actives have a fitted effect of over 55% in size
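Lipoxygenase turnover measured by absorbance at 573 and 405 nm after Fe-XO development. Human 12hLO 150 nM, arachidonate 40 uM, pH 7.0 Hepes buffer with detergent; 15 min compound preincubation, 30 min reaction.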
ALDH1A1 block = qHTS Assay for Inhibitors of Aldehyde Dehydrogenase 1 (ALDH1A1). 220,000 tested, 7.3% active. AID 1030, 2008. Aldehyde dehydrogenase 1A1 (Homo sapiens), P00352. Purified ALDH1A1, NADH fluorescence, propionaldehyde substrate. Potency, µM (highest dose often 75.3 µM), for inactives: at the top dose activity, negative = inhibition, hits mostly inhibitors;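 further: potency means the concentration at half of the fitted maximal effect; plate controls were no enzyme wells and a reference inhibitor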
Target sequence (P00352 whole entry, looked up): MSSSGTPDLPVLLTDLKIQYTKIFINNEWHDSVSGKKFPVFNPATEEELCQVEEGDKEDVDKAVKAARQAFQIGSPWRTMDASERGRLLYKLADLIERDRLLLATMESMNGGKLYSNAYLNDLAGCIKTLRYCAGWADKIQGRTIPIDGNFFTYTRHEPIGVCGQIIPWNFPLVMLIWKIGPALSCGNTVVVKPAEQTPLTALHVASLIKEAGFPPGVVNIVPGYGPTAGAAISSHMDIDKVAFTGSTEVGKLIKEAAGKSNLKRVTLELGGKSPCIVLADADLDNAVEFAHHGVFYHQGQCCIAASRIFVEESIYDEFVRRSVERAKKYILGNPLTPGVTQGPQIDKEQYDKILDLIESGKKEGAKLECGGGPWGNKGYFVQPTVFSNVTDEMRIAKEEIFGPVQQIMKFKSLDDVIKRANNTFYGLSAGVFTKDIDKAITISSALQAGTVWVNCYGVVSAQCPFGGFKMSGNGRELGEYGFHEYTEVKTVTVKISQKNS
HPGD block = qHTS Assay for Inhibitors of HPGD (15-Hydroxyprostaglandin Dehydrogenase); Potency, µM, for inactives: at the top dose activity change, negative = inhibition, usual class: inhibitors; 15-hydroxyprostaglandin dehydrogenase [NAD(+)] (Homo sapiens), P15428; purified HPGD, NADH fluorescence kinetic, PGE2 substrate; 150,000 tested, 4.3% active; AID 894, 2007; further: potency means the concentration at half of the fitted maximal effect
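20 nM HPGD preincubated 15 min at room temperature with compound in 50 mM Tris-HCl pH 8, 0.01% Tween 20. Started with 1 mM NAD+ and 30 uM prostaglandin E2; NADH fluorescence (360/450 nm) read 5 times over 30-s intervals, last minus first.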
Active calls of the source: *; ? = inconclusive; · = not tested or not shown; [ ] = another dose, or the depositor's remark. Rows were chosen to be rich in hits. Some 11% of all compounds tested hit in one or more screens of this group. Unless noted, the call rests on the fitted dose curve; in most records, active means well fitted inhibition curve with a large enough effect (not every such curve was filed as active); inconclusive means small, poorly fitted or top-dose-only effect, or another doubt; inactive means no such curve, though single readings can be large or run the other way. Unless noted, on the % scale 0 is the no-effect control and ±100 the full control effect.

SMILES | IMPase cell inh | IMPase Li inh | PNC inhibitor | 12-hLO inh | ALDH1A1 block | HPGD block
COc1ccc(OC)c(NC(=O)CC2SC(=NCc3ccccc3)NC2=O)c1 (centres undefined) | · | 15% | · | · | 40µM* | ·
COc1ccccc1OCCSc1nc(N)cc(N)n1 | -2 | 6% | -100* | -1% | 8% | -11%
CCCCn1c(/N=C/c2ccccc2NS(=O)(=O)c2ccc(C)cc2)nc2ccccc21 | -10 | 16% | ? | -1% | -9% | -27%
CCCCCCc1cc2cc(-c3nnc(-c4cccc(Cl)c4)o3)c(=O)oc2cc1O | 6 | · | · | · | · | ·
Cn1c(=O)[nH]c(=O)c2c1nc(N1CCCCC1)n2CCCSc1nnnn1-c1ccccc1 | · | 14% | ? | -2% | 7.9µM* | -13%
O=c1c2c(nc3nc(NCc4ccc(Cl)cc4)[nH]n13)CCC2 | · | -7% | · | · | 11% | ·
Cc1ccc(N2CC(O)(c3cccs3)[N+]3=C2CCCC3)cc1 (centres undefined) | · | 4% | · | · | 7% | ·
COC(=O)C1=C(C)NC(=S)NC1c1ccc(OC(=O)c2ccco2)cc1 (centres undefined) | · | 8% | · | · | ? | ·
COC(=O)c1ccccc1NC(=O)CN(c1ccc(Cl)cc1)S(=O)(=O)c1ccc(OC)cc1 | -1 | · | · | · | · | ·
C=CCOC(=O)C1=C(C)Nc2nnnn2C1c1cccs1 (centres undefined) | 3 | -2%[38.3 µM] | ? | -7% | 6.3µM* | -16%
Cc1ccc(OCc2n[nH]c(=S)n2Cc2ccccc2)cc1 | · | 17% | · | · | -1% | ·
Cc1ccccc1-n1c(N)c(C(=O)Nc2ccc(F)cc2)sc1=S | · | 8% | · | · | 20µM* | ·
CN1CCN(C(=S)C(=O)Nc2ccc(Br)cc2)CC1 | · | -3% | · | · | 7.9µM* | ·
O=C1N/C(=C/c2cccs2)C(=O)N1Cc1ccccc1F | · | 5% | · | · | ? | ·
CNC(=O)C(Sc1nc(C)nc2c1oc1ccccc12)C(C)=O (centres undefined) | -25 | 4.5µM* | -2 | -14% | 13µM* | -24%
COc1ccc(CNc2ccc(C)c(C)c2)cc1 | · | 4% | · | · | -6% | ·
O=C(Nc1ccc(S(=O)(=O)Nc2ncccn2)cc1)c1ccc2ncsc2c1 | · | · | · | · | 7.1µM* | ·
O=C1OC(c2ccccc2)c2ccccc21 (centres undefined) | · | -9% | 33 | -2% | 14µM* | -10%
COc1cc(C2CC(=O)Nc3cc4c(cc32)OCCO4)cc(OC)c1O (centres undefined) | 2 | · | · | · | · | ·
Cc1cc2ccccc2c[n+]1CC(O)C[n+]1cc2ccccc2cc1C | · | 17% | · | 9%[11.4 µM] | 0%[13.5 µM] | -13%
CN1CCN(c2ccc(Cl)cc2NS(=O)(=O)c2ccccc2Cl)CC1 | 5 | 21%[38.3 µM] | 21 | 4% | 14µM* | -9%
CN(C)CCN(C)Cc1ccc2c(c1)Cc1ccccc1-2 | 16 | 27%[38.3 µM] | 30 | -2% | 11µM* | -15%
COc1cc(NC(=O)c2cccc(COCC(F)(F)C(F)F)c2)cc(OC)c1OC | 3 | 4% | -100* | 0% | 12% | -4%
O=C(CSC1=NCCN1)NC(c1ccccc1)c1ccccc1 | · | 14% | · | · | -1% | ·
c1ccc2c(c1)OCCOCCOCCOCCOc1ccccc1OCCOCCOCCO2 | · | 11% | 11 | -3% | 8% | -6%
SMILES | IMPase cell inh | IMPase Li inh | PNC inhibitor | 12-hLO inh | ALDH1A1 block | HPGD block
Nc1cc(C(=O)O)[nH]c(=O)n1 | · | 0% | · | 1%[11.4 µM] | 5%[13.5 µM] | -9%
COc1ccc(-c2nnc(Nc3ccc(OC)c(C(=O)N4CCCCC4)c3)c3ccccc23)cc1 | -12 | 11% | -23 | -17% | ? | 14µM*
COc1cc(C(=O)NCc2ccncc2)cc(OC)c1OC | · | -1% | · | · | 3% | ·
O=C(CC1(O)C(=O)N(CCc2ccccc2)c2ccc(Br)cc21)c1ccccc1O (centres undefined) | -4 | · | · | · | · | ·
Cc1ccc(N=C2SC(C(=O)O)CC(=O)N2C)cc1C (centres undefined) | · | 6% | · | · | 3% | ·
CCOC(=O)N/N=C1/C[C@@H](O)[C@@H](O)[C@@H]2[C@@H]3C(=O)N(Cc4ccccc4)C(=O)[C@H]3CC[C@H]12 | · | · | · | · | -11%[13.5 µM] | ·
CN(C)C(=O)c1ccc(-c2nc(Nc3ccccc3)c3ccccc3n2)cc1 | · | 5% | · | · | 16% | ·
CCOC(=O)C(O)(CC(=O)c1ccc(OC)cc1)C(F)(F)F (centres undefined) | 15 | 11% | -81* | 2% | ? | -4%
COc1ccc(CN(C(=S)Nc2ccccc2)C2CC(=O)N(c3ccc(Cl)cc3)C2=O)cc1 (centres undefined) | ? | 8%[38.3 µM] | 26 | -13% | 7.1µM* | -12%
CCC(c1nnnn1CCOC)N(Cc1cc2c(C)cc(C)cc2[nH]c1=O)CC1CCCO1 (centres undefined) | 0 | -12%[38.3 µM] | 34 | -7% | 11µM* | -3%
CCOC(=O)/C=C/C(=O)OCC(=O)Nc1ccc(Cl)cc1Cl | · | 1% | · | · | 25µM* | ·
COc1ccc(-c2nc(S(=O)(=O)c3ccccc3)c(N3CCOCC3)o2)cc1 | · | -7% | 5 | -7% | 22µM* | -10%
C#CCn1c(=NC(=O)c2ccc(Br)s2)sc2cc(NC(C)=O)ccc21 | · | ? | 5 | 0% | 8% | -8%
Cc1ccc(C)c(NC(=O)CSc2nc3c(c(=O)n2C)SC(C)C3)c1 (centres undefined) | 9 | 16%[38.3 µM] | -20 | 2% | -8% | -17%
CC(=O)C1=C(C)NC(SCC(=O)c2ccc(Cl)cc2)=C(C#N)C1c1ccco1 (centres undefined) | 10 | 26%[38.3 µM] | 29 | ? | 20µM* | 32µM*
COc1ccc(N/C(=C(/C(Cl)=C(Cl)Cl)[N+](=O)[O-])n2nnc3ccccc32)cc1 | -1 | 1%[38.3 µM] | 30 | -2% | 16µM* | -21%
CCN(C)Cc1c(C(=O)N2CCc3ccccc3C2)nc2ccc(Cl)cn12 | · | -5% | · | · | -15% | ·
CCn1c(=O)c([N+](=O)[O-])c(NCCc2ccccc2)c2ccccc21 | 11 | 7% | ? | 1% | ? | 16µM*
O=C(c1ccco1)N1CCC2(CCCN(Cc3ccncc3)C2)CC1 | · | 15% | · | 5% | ? | -1%
O=C(CCSc1ccccc1)Nc1ncccn1 | 1 | 7% | -14 | -1% | 1% | -12%
COc1cc(/C=C(\C#N)C(=O)c2ccc(O)c(O)c2)cc(I)c1O | 6 | 8% | · | ? | ? | 18µM*
O=[N+]([O-])c1cc(Cl)ccc1-c1nc(-c2ccccc2)no1 | · | 9% | ? | -1% | -5% | 14µM*
C=CCOC(=O)C(=O)/C=C/c1c(C)n(C)n(-c2ccccc2)c1=O | · | -4% | · | · | ? | ·
CN1CCN(C(=S)NC(=O)c2ccc(S(=O)(=O)N3CCOCC3)cc2)CC1 | · | 7% | · | · | 9.5µM* | ·

Assay outcomes from PubChem BioAssay.
